Results on 54 compounds are retold here after PMC4336329 (PLoS ONE, 2015).

The structures appear in SMILES notation. The whole screen tested about 310,000 compounds, of which about 2,200 (0.71%) showed an effect of 50% or more. Effects have a minus sign here. For the sample, strong results were picked, then their nearest neighbours and some compounds at random.

Chain of human ether-à-go-go-related gene (hERG) potassium channel (Q12809 whole entry, looked up): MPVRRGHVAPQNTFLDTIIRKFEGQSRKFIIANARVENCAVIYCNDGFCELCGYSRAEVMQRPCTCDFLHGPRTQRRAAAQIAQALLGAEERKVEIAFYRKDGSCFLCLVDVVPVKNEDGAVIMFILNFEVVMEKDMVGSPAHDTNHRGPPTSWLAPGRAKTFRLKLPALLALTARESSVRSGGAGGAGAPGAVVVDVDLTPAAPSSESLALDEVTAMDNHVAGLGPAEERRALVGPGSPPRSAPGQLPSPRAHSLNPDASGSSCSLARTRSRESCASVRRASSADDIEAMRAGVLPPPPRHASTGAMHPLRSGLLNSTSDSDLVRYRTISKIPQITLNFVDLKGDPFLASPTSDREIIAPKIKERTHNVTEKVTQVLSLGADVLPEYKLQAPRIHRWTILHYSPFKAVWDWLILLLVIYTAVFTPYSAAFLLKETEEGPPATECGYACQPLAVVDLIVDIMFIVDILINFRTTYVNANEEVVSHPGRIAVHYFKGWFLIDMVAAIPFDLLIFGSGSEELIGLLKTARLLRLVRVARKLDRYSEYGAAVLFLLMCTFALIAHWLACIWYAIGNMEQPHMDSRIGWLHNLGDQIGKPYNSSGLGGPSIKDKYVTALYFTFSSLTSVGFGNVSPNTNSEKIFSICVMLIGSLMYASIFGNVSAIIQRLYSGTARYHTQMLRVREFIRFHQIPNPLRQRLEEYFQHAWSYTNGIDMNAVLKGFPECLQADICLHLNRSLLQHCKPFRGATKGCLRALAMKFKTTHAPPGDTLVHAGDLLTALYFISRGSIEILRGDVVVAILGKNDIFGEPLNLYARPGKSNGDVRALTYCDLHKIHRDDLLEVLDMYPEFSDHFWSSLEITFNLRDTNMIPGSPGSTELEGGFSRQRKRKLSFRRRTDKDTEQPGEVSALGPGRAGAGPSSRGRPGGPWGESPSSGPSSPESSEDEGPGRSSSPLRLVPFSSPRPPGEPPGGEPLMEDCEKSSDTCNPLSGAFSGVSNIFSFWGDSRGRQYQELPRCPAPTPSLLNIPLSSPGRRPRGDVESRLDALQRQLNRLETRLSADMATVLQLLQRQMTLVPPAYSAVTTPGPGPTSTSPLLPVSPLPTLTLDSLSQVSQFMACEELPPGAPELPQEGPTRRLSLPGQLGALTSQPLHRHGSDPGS

This test concerns the target human ether-à-go-go-related gene (hERG) potassium channel (human, UniProt Q12809). As to the kind of experiment: primary screen, population patch clamp on CHO cells stably expressing hERG; higher = less effect of the substance.
As for `CC1CCCCC1NC(=O)CCn1c(=O)sc2ccccc21` (stereo not drawn), the “hERG current change (%, negative = inhibition) at 1uM” value is recorded as 18%.
In the case of `C/C(CC(=O)Nc1cccc(Cl)c1Cl)=N\NC(=O)c1ccccc1C` it was 8.35%; in that of `O=C1C2C3C=CC(C3)C2C(=O)N1CCN1CCN(S(=O)(=O)/C=C/c2ccccc2)CC1` (stereo not drawn), 11%.
With `O=C(NCCc1ccccc1)c1ccc2nccnc2c1`, the “hERG current change (%, negative = inhibition) at 1uM” value was 20.4%.
Regarding `Cc1ccc(-c2nc(N3CCN(C)CC3)c3ccccc3n2)cc1.Cl`, the “hERG current change (%, negative = inhibition) at 1uM” value came out at 3.62%.
As to `CNC(=O)C1CCN(S(=O)(=O)c2c(C)noc2/C=C/c2ccc(C)cc2)CC1`, the “hERG current change (%, negative = inhibition) at 1uM” value was 10.2%.
Consider `Cl.O=C(Nc1ccc(Br)cn1)c1ccc(Br)s1`, for which the “hERG current change (%, negative = inhibition) at 1uM” value is recorded as 13.3%.
Regarding `COc1ccc(-n2c(Cc3cccn3C)nnc2SCC(=O)Nc2cc(Cl)ccc2OC)cc1`, the “hERG current change (%, negative = inhibition) at 1uM” value is given as -50.9%.
As to `CCNc1nc(N)nc(Oc2ccc(OCCOc3ccccc3)nn2)n1`, the “hERG current change (%, negative = inhibition) at 1uM” value was 8.36%.
On to `CCCCc1cc2c(s1)CCCC/C2=N/O`, for which the “hERG current change (%, negative = inhibition) at 1uM” value was 2.41%.
In the case of `COC(=O)c1ccc(NC(=S)Nc2ccc(O)cc2)cc1` it was 5.34%; in that of `Cc1cc(/C=N/NC(N)=S)c(C)n1-c1ccc(Cl)cc1`, 1.13%; in that of `COc1ccc(CN2CCN(c3cccc(C)c3C)CC2)cc1OC`, -61.1%.
Take `COC(=O)CCCNS(=O)(=O)c1ccc2ccccc2c1`: the “hERG current change (%, negative = inhibition) at 1uM” value was determined as 10.7%.
As to `CCC(=O)Nc1nnc(-c2ccco2)o1`, the “hERG current change (%, negative = inhibition) at 1uM” value was 2.56%.
In the case of `COc1cccc(C(=O)N2CCN(C3CCC(c4ccccc4)CC3)CC2)c1OC.O=C(O)C(=O)O` (stereo not drawn), the “hERG current change (%, negative = inhibition) at 1uM” value is on record as 3.34%.
Consider `C=C(C)COc1ccc(-c2nc(N)ncc2Oc2ccc(OC)cc2)c(O)c1`, for which the “hERG current change (%, negative = inhibition) at 1uM” value was found to be -5.45%.
`O=C(NC1CCCCC1)c1ccccc1NC(=O)C1CC(=O)N(c2ccc(Cl)cc2)C1` (stereo not drawn): the “hERG current change (%, negative = inhibition) at 1uM” value was found to be 13.2%.
Consider `CCc1ccc(NC(=O)CSCc2nc(N)nc(Nc3ccccc3CC)n2)cc1`, for which the “hERG current change (%, negative = inhibition) at 1uM” value worked out at 10.9%.
In the case of `Cc1ccc2nc3c(cc2c1)c(NC(=O)C(C)(C)C)nn3CC(C)C` it was 7.75%.
With `Cc1ccc2nc(NCCO)nc(-c3ccccc3)c2c1`, the “hERG current change (%, negative = inhibition) at 1uM” value stood at 1.36%.
In the case of `CC(=O)c1ccc(OCC(O)CN2CCN(c3ccc(F)cc3)CC2)cc1.Cl` (stereo not drawn), the “hERG current change (%, negative = inhibition) at 1uM” value is recorded as -64.9%.
Take `CCN(CC(=O)NCc1ccc(F)cc1)Cc1nc2cc(Cl)ccc2c(=O)[nH]1`: the “hERG current change (%, negative = inhibition) at 1uM” value is -52.5%.
The figure for `CC(C)CNC(=O)CSc1nnc(-c2ccccn2)n1Cc1ccccc1` is 7.89%.
Regarding `COc1ccccc1C1CCN(Cc2ccc(C)cc2)CC1`, the “hERG current change (%, negative = inhibition) at 1uM” value is listed as -61.2%.
`O=C(CSCc1c(F)cccc1Cl)NCC1CCCO1` (stereo not drawn): the “hERG current change (%, negative = inhibition) at 1uM” value turned out to be -1.83%.
Regarding `Cc1ccc2[nH]c(=O)c(CN(CCCN(C)C)C(=O)Nc3ccc(F)cc3)cc2c1`, the “hERG current change (%, negative = inhibition) at 1uM” value was -37%.
For the compound `CCN1CCN(CCNC(=O)Nc2ccc([N+](=O)[O-])cc2)CC1`, the “hERG current change (%, negative = inhibition) at 1uM” value is 13.2%.
In the case of `COc1ccc(NC(=O)CN2CCCC2)cc1`, the “hERG current change (%, negative = inhibition) at 1uM” value was 14.6%.
Regarding `CCCCN(C)CCCNC(=O)c1cc(-c2cccs2)nc2ccccc12`, the “hERG current change (%, negative = inhibition) at 1uM” value is given as -80.8%.
As to `CCOC(=O)C1CCN(S(=O)(=O)c2cc(F)ccc2OC)CC1`, the “hERG current change (%, negative = inhibition) at 1uM” value is on record as 8.83%.
`Cc1ccc(NC(=O)NC2CC(=O)N(c3ccc4c(c3)OCCO4)C2)cc1` (stereo not drawn): the “hERG current change (%, negative = inhibition) at 1uM” value is recorded as 11.3%.
The figure for `C/C(=N\OCC(=O)Nc1ccc(OC(F)(F)F)cc1)c1ccc2c(c1)OCCO2` is 6.61%; for `Cc1cccc(Cn2c(=O)n(CCCC(=O)NCc3ccco3)c(=O)c3ccccc32)c1` it is -4.67%.
On to `CCOc1ccccc1NC(=O)C(OC(=O)c1ccccc1)c1ccccc1` (stereo not drawn), for which the “hERG current change (%, negative = inhibition) at 1uM” value was determined as 32.8%.
As for `CCCS(=O)(=O)c1c(S(=O)(=O)CCC)c2cnccn2c1C(=O)c1ccc(CC)cc1`, the “hERG current change (%, negative = inhibition) at 1uM” value is 0.628%.
For `CC(C)Cn1c(CN(C)Cc2ccccc2)nc2c1c(=O)n(C)c(=O)n2C`, the “hERG current change (%, negative = inhibition) at 1uM” value stood at -6.95%.
The figure for `O=C(CC1CCCC1)Nc1nnc(C2CC2)s1` is 11.5%; for `CCOC(=O)C1(CCc2ccccc2)CCN(Cc2ccco2)CC1` it is -42.7%; for `OC(COC(c1ccc(Cl)cc1)c1ccc(Cl)cc1)CN1CCCC1` (stereo not drawn) it is -75.2%.
The figure for `COc1ccc(CCC(C)NCCc2ccc(Cl)cc2Cl)cc1` (stereo not drawn) is -50.1%; for `CCOC(=O)c1c(NC(=O)C(NCCN(C)C)c2ccccc2)sc2c1CCCC2` (stereo not drawn) it is -77.2%; for `COc1ccc(Nc2nc(N3CCCC3)c3ccccc3n2)cc1.Cl` it is -15%.
For `CSCC(C)N1CCC(CO)(CCCc2ccccc2)CC1` (stereo not drawn), the “hERG current change (%, negative = inhibition) at 1uM” value stood at -11.2%.
In the case of `CCOc1ccc(OCC(=O)N2CCC3(CC2)CC(=O)c2ccccc2O3)cc1` it was -56.8%.
For `N=c1c(C(=O)NCc2ccc(F)cc2)cc2c(=O)n3ccccc3nc2n1CC1CCCO1` (stereo not drawn), the “hERG current change (%, negative = inhibition) at 1uM” value is -85.3%.
For the compound `CCCOc1ccc(C(=O)N2CCN(c3ccc(NC(=O)CC)cc3Cl)CC2)cc1`, the “hERG current change (%, negative = inhibition) at 1uM” value is reported as -58.7%.
Turning to `OCCC1CN(Cc2cccn2-c2cccnc2)CCN1CCc1ccccc1` (stereo not drawn), the “hERG current change (%, negative = inhibition) at 1uM” value was -37.5%.
In the case of `Fc1ccc(Cn2nnnc2C(c2cccs2)N2CCCCCC2)cc1` (stereo not drawn) it was 0.84%.
The figure for `CC(C)CCNC(=O)Cc1csc(-c2ccccc2)n1` is 6.54%; for `Cc1cccc2[nH]c3c(N4CCN(C(=O)c5ccco5)CC4)ncnc3c12` it is -5.77%.
For `Cc1ccc(NC(=O)COC(=O)CN2C(=O)COc3ccccc32)cc1`, the “hERG current change (%, negative = inhibition) at 1uM” value is reported as 13.2%.
Turning to `CSc1ccccc1-n1nnnc1SCC(=O)Nc1ccccc1C`, the “hERG current change (%, negative = inhibition) at 1uM” value came out at -9.11%.
`Cc1ccc(C(=O)Oc2coc(CSc3nnc(NC(=O)c4cccs4)s3)cc2=O)cc1`: the “hERG current change (%, negative = inhibition) at 1uM” value was determined as 13.4%.
